In PubChem BioAssay (NCI) one finds growth data, which are given here for eight compounds.

Each structure is given as a SMILES string. The panel holds about 83,000 compounds, 20% with a hit somewhere; the sample as a whole holds those more often.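 Results are percent growth after 48 hours of single-concentration exposure. 100 means growth as in untreated cells, lower positive values show inhibition; negative values down to -100 show cell death.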 Values without a mark were called inactive. Active and inactive are the calls of the source. How the source made its calls: active means growth percent below 10; inactive means the rest.

Holding throughout (assay): NCI-60 one-dose screen, 48 h (100 = growth as untreated, 0 = no growth, -100 = all killed)
Holding throughout (conditions): 10 µM unless noted

The test system of experiment [1] is NCI-H23 lung.
The subject of experiment [2] is NCI-H226 lung.
The test system of experiment [3] is NCI-H322M lung.
The test system of experiment [4] is HOP-62 NSCLC.
In experiment [5] the test system is NCI-H460 lung.
For experiment [6], the system named is 786-0 renal.
In experiment [7] the test system is MDA-MB-231 breast.
Experiment [8] deals with SF-268 CNS.
For experiment [9], the system named is SF-539 CNS.
The test system of experiment [10] is M14 melanoma.
Experiment [11] has as its system U251 CNS.
The test system of experiment [12] is PC-3 prostate.
Experiment [13] relates to UACC-62 melanoma.
Experiment [14] has as its system SK-MEL-28 melanoma.
Experiment [15] has as its system UO-31 renal.
Experiment [16] deals with OVCAR-3 ovarian.
For experiment [17], the system named is SW-620 colon.
Experiment [18] deals with MCF7 breast.
Experiment [19] has as its system HCT-116 colon.
Experiment [20] has as its system KM12 colon.

As for `CC1=C(SCCC(=O)OCC(=O)NCCC[Te]c2ccccc2)C(=O)c2ccccc2C1=O`, the growth is -33.6% (active) in [1]; -4.17% (active) in [2]; -13.3% (active) in [3]; -49.1% (active) in experiment [4]; -43.1% (active) in [5]; 23.2% in experiment [6]. Also, the growth in experiment [7] was -34.5% (active); in [8] it was -13.1% (active); in experiment [9], -60.3% (active); in experiment [10], -52.4% (active); in experiment [11], -5.81% (active); in experiment [12], -9.1% (active). Moreover, the growth was 2.51% (active) in experiment [13]; -11.4% (active) in experiment [14]; -0.644% (active) in experiment [15]; -25.6% (active) in experiment [16]; 22.1% in experiment [17]; 3.85% (active) in experiment [18]. In addition, the growth in [19] is -12.9% (active); in experiment [20], 2.96% (active).

`[Br][Pb]([c]1ccccc1)([c]1ccccc1)[c]1ccccc1`: the growth in [1] was -88.8% (active); in experiment [2], -44.6% (active); in [3], -100% (active); in experiment [4] it was -97.7% (active); in [5], -100% (active); in experiment [6], -96.3% (active). The growth is -92.2% (active) in experiment [7]; -95.1% (active) in [8]; -90.6% (active) in [9]; -100% (active) in [10]; -100% (active) in [11]; -80.6% (active) in experiment [12]. Further, the growth was -92.2% (active) in experiment [13]; -100% (active) in [14]; -99.8% (active) in experiment [15]; -99% (active) in [16]; -95.3% (active) in experiment [17]; -69.9% (active) in experiment [18]. Besides, the growth in [19] was -100% (active); in [20], -99.4% (active).

With `O=C1NC(=S)NC(=O)C1=Cc1ccccc1`, the growth is 86.2% in [1]; 98.3% in experiment [2]; 119% in experiment [3]; 101% in experiment [4]; 104% in experiment [5]; 123% in experiment [6]. For the same compound, the growth in experiment [7] is 104%; in [8], 110%; in [9] it was 103%; in experiment [10] it was 108%; in [11], 103%; in experiment [12] it was 96.3%. The growth in experiment [13] is 106%; in experiment [14], 122%; in [15] it was 87.7%; in experiment [16], 121%; in experiment [17] it was 96%; in experiment [18] it was 93.2%. Moreover, the growth is 107% in [19] and 109% in [20].

Take `O=C1NC(=O)C(Cc2ccccc2)(Cc2ccccc2)C(=O)N1`: the growth in experiment [1] is 111%; in experiment [2] it was 105%; in [3], 111%; in experiment [4], 95.8%; in experiment [5] it was 110%; in experiment [6] it was 98.6%. Further, the growth in experiment [7] was 98.9%; in experiment [8] it was 109%; in [9], 110%; in [10], 103%; in experiment [11], 102%; in [12], 105%. For the same compound, the growth is 95.1% in [13]; 97.9% in [14]; 78.7% in experiment [15]; 119% in experiment [16]; 107% in experiment [17]; 94.8% in experiment [18]. The growth in experiment [19] was 107%; in experiment [20] it was 105%.

As to `c1ccc2nc(OCCN3CC3)ccc2c1`, the growth was 74.2% in experiment [1]; 83.1% in [2]; 94% in experiment [3]; 76.8% in experiment [4]; 72.3% in experiment [5]; 84.2% in experiment [6]. For the same compound, the growth in experiment [7] was 75%; in experiment [8], 96.6%; in experiment [9], 97.5%; in experiment [10] it was 86.5%; in experiment [11], 85.1%; in [13], 79.3%. For the same compound, the growth is 111% in experiment [14]; 59.4% in experiment [15]; 74.3% in experiment [16]; 64.8% in [17]; 71.4% in experiment [18]; 25% in experiment [19]. In experiment [20], the growth was 80.3%.

With `CC(C)(C)N(Cc1ccccc1)N=O`, the growth is 102% in experiment [1]; 91.7% in experiment [2]; 101% in experiment [3]; 99.4% in experiment [4]; 107% in experiment [5]; 99% in [6]. Further, the growth in experiment [7] is 91.9%; in [8], 108%; in [9] it was 99%; in [10], 103%; in experiment [11], 99.3%; in [12], 98.7%. Moreover, the growth is 103% in [13]; 106% in [14]; 96.7% in experiment [15]; 118% in experiment [16]; 101% in experiment [17]; 97.7% in [18]. The values for the growth in experiment [19] and in [20] were 106% and 104%, respectively.

As for `CC(C)CCC[C@@H](C)[C@H]1CC[C@H]2[C@@H]3CC=C4C[C@@H](OC(=O)Cc5ccc(N(CCCl)CCCl)cc5)CC[C@]4(C)[C@H]3CC[C@]12C`, the growth in experiment [1] was 107%; in experiment [2], 94.3%; in experiment [3], 214%; in experiment [4], 105%; in [5], 97.8%; in experiment [6], 96.7%. Further, the growth in experiment [7] is 101%; in [8] it was 108%; in experiment [9], 94.1%; in [10] it was 108%; in experiment [11] it was 109%; in experiment [12], 99.5%. Moreover, the growth was 94.4% in [13]; 111% in [14]; 90% in [15]; 112% in [16]; 109% in [17]; 99% in [18]. Also, the growth was 103% in experiment [19] and 109% in experiment [20].

As for `CC(C)(C)NCC(O)c1ccccc1Cl` (stereo not drawn), the growth was 25% in experiment [1]; 45% in experiment [2]; 28.3% in experiment [3]; 29.3% in experiment [4]; 6.76% (active) in [5]; 20.9% in experiment [6]. The growth in experiment [7] is 12.8%; in experiment [8] it was 26.6%; in experiment [9] it was 7.78% (active); in [10], -12.8% (active); in experiment [11] it was 10.2%; in [12], 18%. Moreover, the growth in [13] is 24%; in experiment [14], 48.2%; in [15] it was 48.1%; in experiment [16], -25.7% (active); in experiment [17] it was 22%; in [19], 7.48% (active). The growth in experiment [20] is 3.52% (active).
